# Results: PubChem BioAssay AID2685 (National Center for Advancing Translational Sciences (NCATS), 2010)
# The campaign covered roughly 320,000 compounds. About 2,100 (0.66%) were called active. Another 53% or so got no clear call; they are omitted. This is one part of a sample in which actives are shown more often than they occur. Calls follow the shape of the dose curve; as a rule, active = well fitted inhibition curve with a large enough effect in the signal ratio, with a control signal flat (not every such curve was filed as active); inconclusive = small, poorly fitted or top-dose-only effect, or effect the other way, or a change in a side signal; inactive = flat fitted curve, though single readings scatter; the % refers to the signal ratio.
# Test: qHTS Assay for Lipid Storage Modulators in Drosophila S3 Cells;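 as to cell number change: cells counted by Cell Tracker Red CMTPX staining in the red channel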; as to lipid storage change, negative = inhibition: % is scaled to controls: 0 for no effect and ±100 for the full control effect
# Conditions: BODIPY lipid droplet fluorescence, 18-24 h, cells fed with added oleic acid; cell number change: measured here: cell count max response; series mostly up to 46.1 µM; lipid storage change, negative = inhibition: at the top concentration
# How it was run: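 Laser-scanning cytometry quantifies lipid droplet accumulation (500–530 nm total intensity; droplet/cell object ratio) in oleic acid-fed (400 uM added) Drosophila S3 cells treated with a concentration series. 20 uM Triacsin C defined 100% inhibition.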
# Potency is read from the fitted curve at half-maximal effect.
Compound,"lipid storage change, negative = inhibition",cell number change [%],Potency,outcome
CCCCCn1c(CN2CCN(Cc3ccccc3)CC2)nc2c1c(=O)[nH]c(=O)n2C,13.4% (inactive),-7.44,,
Cc1ccc(-c2c(C(=O)Nc3ccccc3C)c(C)[nH]c(=S)c2C#N)o1,,5.19,,inactive
CCOC(=O)C1CCCN(C(=O)Cc2ccc(C)cc2)C1 (centres undefined),-0.343% (inactive),14.8,,
Cc1ccc(NC(=O)NCc2cccn2C)cc1C,6.76% (inactive),7.96,,
O=C(Cn1nnc2ccccc21)C1CC1,9.19% (inactive),7.3,,
C/C(=N\NC(=O)c1cccc(S(=O)(=O)N2CCOCC2)c1)c1ccc(OC(F)F)cc1,24.9% (inactive),8.64,,
CC(C)c1ccc(OCCCN2CCCC2)cc1,-5.07% (inactive),0.741,,
Cc1cc(C(=O)NC2CCC(C)CC2)c(C)o1 (centres undefined),-14.9% (inactive),-8.31,,
COCCc1nn2c(=O)cc(COC(=O)c3cc(OC)c(OC)c(OC)c3)nc2s1,-24.2% (inactive),,,
CSc1nnc(C(C)c2ncc(C(F)(F)F)cc2Cl)n1C (centres undefined),10.3% (inactive),29.4,,
COc1cc(/C=C2\C(=O)N(C)C(=S)N2C)ccc1O,2.76% (inactive),-9.16,,
O=C(NCCCCNC(=O)c1cccs1)c1cccs1,-20.8% (inactive),-29,,
O=C(Nc1cccc(C(F)(F)F)c1)Oc1ccc(Cl)c2cccnc12,,-22.5,8.2 µM (active),
CC(=O)c1nn(-c2ccc(Cl)cc2)c(=O)[nH]c1=O,,,,inactive
O=C(CCl)N1N=C(c2ccco2)CC1c1cccs1 (centres undefined),,-16,23.1 µM (active),
CC(C)CN(C(=O)C1CCCC1)C1CCS(=O)(=O)C1 (centres undefined),-4.14% (inactive),-27.9,,
Cc1nccc2[nH]c(=O)c(C(=O)NC3CCCCC3C)cc12 (centres undefined),,3.44,,inactive
CCOc1ccc(S(=O)(=O)N2CCC(C(=O)N3CCc4ccccc4C3)CC2)cc1,,-23.3,7.31 µM (active),
Cn1nccc1C(=O)NC1CC(C)(C)Cc2c1cnn2-c1ccc(F)cc1 (centres undefined),9.92% (inactive),,,
CCOc1ccc(CCNC(=O)c2sc3nc4n(c(=O)c3c2C)CCC4)cc1,,17.9,,inactive
COCCN1CN=C(Nc2nc(C)c3ccc(C)cc3n2)NC1,7.94% (inactive),3.94,,
O=C(COc1ccccc1)NC(NC(=S)Nc1ccccc1C(=O)O)C(Cl)(Cl)Cl (centres undefined),0.637% (inactive),-4.52,,
CSc1ccccc1OCc1cc(C(=O)NCCN2CCCc3ccccc32)no1,,,,inactive
Cc1cc(C)cc(NC(=O)CSc2ccc(-c3ccccn3)nn2)c1,-5.08% (inactive),2.31,,

Compound,"lipid storage change, negative = inhibition",cell number change [%],Potency,outcome
CCOCCCNCC(=O)NC1(C)C2CCC(C2)C1(C)C (centres undefined),,-12.8,1.3 µM (active),
COc1ccc(CNC(=O)CCC(=O)Nc2nnc(CC(C)C)s2)cc1,0.276% (inactive),5.14,,
COC(=O)c1cc2c(N)c(C(=O)c3ccccc3)sc2nc1C(OC)OC,6.49% (inactive),-8.65,,
COC(=O)c1ccccc1NC(=O)N1CCN(c2ccccc2F)CC1,,25.6,,inactive
O=C(NC1(C(=O)NC2CCCCC2)CCCCC1)c1ccc2c(c1)OCO2,-0.326% (inactive),4.66,,
Cc1ccc(S(=O)(=O)N(CC(=O)NC2CC2)c2ccc(C)c(Cl)c2)cc1,-26.3% (inactive),,,
O=C(O)C1CCCN1C(=O)Oc1ccccc1 (centres undefined),,0.79,23.1 µM (active),
CCOc1cc(/C=C2\COc3ccccc3C2=O)ccc1OCC(=O)N(C)C,-22.5% (inactive),-5.65,,
COc1ccccc1-n1c(-c2ccc(F)cc2)coc1=O,8.23% (inactive),9.35,,
N#Cc1c(N)nc2c(c1-c1ccc(F)cc1)c(=O)nc1sccn12,23% (inactive),,,
COc1ccc(CCNC(=O)C2CCN(C(=O)c3ccc(OC)c(OC)c3)CC2)cc1,,,,inactive
O=C(N/N=C/c1ccco1)c1cc(-c2ccccc2)nc2ccccc12,,-7.31,29.1 µM (active),
Cc1ccc2nc(/C(C#N)=C/c3ccccc3C(=O)O)[nH]c2c1,,,,inactive
Cn1c(=O)c(Nc2ccc(O)cc2)c2c3c(cccc31)C(=O)c1ccccc1-2,2.84% (inactive),4.29,,
O=C(NCCCN=C1NS(=O)(=O)c2ccccc21)c1ccc(S(=O)(=O)N2CCCCC2)cc1,,-7.55,8.2 µM (active),
COC(=O)/C=C1\NCCNC1=O,,9.92,,inactive
O=C(CNc1cccc2ccccc12)N/N=C/c1ccc([N+](=O)[O-])cc1,-3.45% (inactive),-4.75,,
COc1ccc(NS(=O)(=O)c2ccc(C)c(C(=O)N3CC(C)OC(C)C3)c2)cc1 (centres undefined),,23.9,,inactive
COCCN1C(=O)N[C@@H](c2ccco2)C(C(C)=O)=C1C,,3.8,,inactive
CN(C)c1cccc(C(=O)NCc2ccccc2Cl)c1,,,,inactive
COc1ccc(OC)c(NC(=O)COC(=O)c2c(C)noc2C)c1,,-7.27,4.61 µM (active),
CS(=O)(=O)N(CC(=O)N1CCc2ccccc2C1)Cc1ccc(F)cc1,,-12.3,0.13 µM (active),
CC(=O)Nc1ccc(NC(=O)Nc2cc(C)cc(C)c2)cc1,-8.79% (inactive),7.61,,
Cc1cccc(-c2noc(CN(C(=O)C34CC5CC(CC(C5)C3)C4)C(C)C)n2)c1,24.8% (inactive),15.9,,

Compound,"lipid storage change, negative = inhibition",cell number change [%],Potency,outcome
Cc1cc(C(=O)N/N=C/c2ccc(Cl)c([N+](=O)[O-])c2)c(C)n1-c1ccc(F)cc1,14.7% (inactive),-1.33,,
COc1ccc(C(=O)N2CCCC(CCC(=O)N3CCN(c4ccccn4)CC3)C2)cc1 (centres undefined),,-15.8,8.2 µM (active),
COc1ccc(/C=N\NC(=O)COc2ccc(Cl)cc2Cl)c(C(=O)O)c1OC,,11.7,,inactive
CCO[C@H]1OC(C(=O)N2CCN(C)CC2)=C[C@@H](C2CC2)[C@@H]1CCCO,-7.66% (inactive),,,
COc1cc2c(cc1OC)CN(c1ccc(-c3ccccc3OC)nn1)CC2,-6.67% (inactive),-18,,
Clc1ccc(Cn2ncc3c(N4CCCC4)ncnc32)cc1,,-16,,inactive
CC(=O)NNC(=S)NCCc1ccccc1,6.36% (inactive),6.47,,
COc1ccc(-c2nc3c(n2O)CCC/C3=N\O)cc1,,4.07,4.61 µM (active),
Nc1c(Cl)cc(C2=NCCn3c2c2ccc([N+](=O)[O-])cc2[n+]3[O-])cc1Cl,,-13.5,,inactive
CC(=O)Nc1ccc(C(=O)OC2CCOC2=O)cc1 (centres undefined),-5.88% (inactive),3.14,,
COc1ccc(S(=O)(=O)NC2CCCC2)cc1NC(C)=O,-1.83% (inactive),17.4,,
Cn1c(N)c(C(=O)COC(=O)CNS(=O)(=O)c2cccc(Cl)c2)c(=O)n(C)c1=O,-4.82% (inactive),-1.55,,
Cc1sc2ncnc(SCC(=O)N3CCOCC3)c2c1C,11.6% (inactive),-10.8,,
Cc1ccccc1S(=O)(=O)Cc1ccc(C(=O)NC2CCC(C)CC2)o1 (centres undefined),,-18.5,18.4 µM (active),
CCOC(=O)C(=O)NNc1ccc(Cl)cc1,7.67% (inactive),0.213,,
CCN1C(=O)/C(=c2\sc3nc(=O)c(Cc4ccccc4)nn3c2=O)c2ccccc21,3.23% (inactive),6.19,,
CCc1ccc(NC(=O)CN2C(=O)CC(C)S(=O)(=O)c3ccccc32)cc1 (centres undefined),,4.2,20.6 µM (active),
CSC1=NC(NCCCO)c2c(sc3c2CC(C)(C)OC3)N1 (centres undefined),21.6% (inactive),-5.44,,
CC(C)Nc1nc(SC(C)C(=O)Nc2ccccc2)nc(N(C)C)n1 (centres undefined),,-27.6,8.2 µM (active),
CCCCc1cc(=O)oc2c(C)c(OCC(=O)NCCN3CCOCC3)ccc12,,-17,8.2 µM (active),
NC(Cc1ccccc1)C(O)(c1ccccc1)c1ccccc1 (centres undefined),5.79% (inactive),-20.2,,
O=[N+]([O-])c1ccc(Oc2ccc(OCc3ccccc3)cc2)nc1,-0.254% (inactive),-9.11,,
CN(Cc1ccccc1)c1nc2c(c(=O)[nH]c(=O)n2C)n1C,3.79% (inactive),-14.1,,
COc1ccc(C2=NCCn3nc4cc(OC)ccc4c32)cc1,3.18% (inactive),-20.7,,

Compound,"lipid storage change, negative = inhibition",cell number change [%],Potency,outcome
O=C(CCc1nnc2ccc(NCc3ccccc3Cl)nn12)NC1CCCC1,,3.96,,inactive
COc1ccc(N2C(=O)C3CCCN3C2=S)cc1 (centres undefined),,13,,inactive
CCc1nn(C(CC)C(=O)NCc2cccs2)c(=O)c2cc3occc3n12 (centres undefined),,-4.96,,inactive
COc1ccc(-c2nc(CS(=O)(=O)CC(=O)NCc3cccc(OC)c3OC)c(C)o2)cc1,1.65% (inactive),10.4,,
Cc1ccc(NC(=O)CC(C)CC2=NS(=O)(=O)c3ccccc3N2)cc1 (centres undefined),,4.79,,inactive
COCCCNC(=O)c1ccccc1-c1cc(C)no1,14.1% (inactive),-2.62,,
COc1ccc(CCNC(=O)COc2ccc(S(=O)(=O)NC(C)C)cc2Cl)cc1OC,-26% (inactive),,,
COc1nn(CC(=O)N2N=C(C)CC2(O)C(F)(F)F)cc1[N+](=O)[O-] (centres undefined),7.76% (inactive),11.8,,
CC(=O)Nc1ccc(Nc2c([N+](=O)[O-])c(=O)n(-c3ccccc3)c3ccccc23)cc1,2.41% (inactive),12.5,,
Cc1ccc(S(=O)(=O)C2(C(=O)NC3CCCCC3C)CC2)cc1 (centres undefined),,-11.4,,inactive
Cc1c(C(=O)NCCCN2CCOCC2)oc2ccc(S(=O)(=O)N3CCOCC3)cc12,10% (inactive),20.6,,
Cc1ccc(-n2nc3c(=O)n(CC(=O)NCCc4ccc(Cl)cc4)nc(C)c3c2C)cc1,12.1% (inactive),-10.8,,
O=C(C1=C(O)C(=O)N(Cc2ccco2)C1c1cccc(Cl)c1)c1ccco1 (centres undefined),-28% (inactive),15,,
CC(C)CNC(=O)CN1C(=O)NC2(CCCc3ccccc32)C1=O (centres undefined),,7.92,,inactive
CCc1nnc(NS(=O)(=O)c2ccc(NC(=O)c3ccco3)cc2)s1,-9.02% (inactive),-17.4,,
CCn1c(SCC(=O)Nc2nccs2)nnc1-c1cc2cccc(OC)c2o1,,-5.05,1.84 µM (active),
CCOC(=O)/C(=C\c1cccc(O)c1)c1nc2sc(C)c(C)c2c(=O)[nH]1,,-21.1,20.6 µM (active),
Nc1c(C(=O)NCC2CCCO2)sc2nc3c(c(-c4ccco4)c12)CC/C3=C\c1ccco1 (centres undefined),,3.45,8.2 µM (active),
CCOC(=O)CN(C(=O)CSc1nnc(-c2ccncc2)n1CCCOC)c1ccccc1,-0.702% (inactive),-3.7,,
Cc1ccc(OCCSc2ncnc3sc(C)c(C)c23)cc1C,9.62% (inactive),-4.8,,
CC(C)Nc1ccc(C(CC(N)=O)NC(=O)Cc2ccc(Cl)cc2)cc1[N+](=O)[O-] (centres undefined),-6.83% (inactive),,,
